# Test results taken from PubChem BioAssay (NCATS).
# Inconclusive results are not listed. The source made the active and inactive calls. Unless noted, calls come from the whole dose curve; as a rule, active = well fitted curve in the direction sought with a large enough effect; inconclusive = small, poorly fitted or top-dose-only effect, or another doubt; inactive = no such curve, though single readings can be large; an effect the other way counts as inactive or inconclusive.
# Tests used:
# [1] = Quantitative High-Throughput drug screen in 47 multiple myeloma cell lines against the NCATS MIPE library collection: PE2_PLB cell viability assay (AID 1919869); note: nearly all actives have a fitted effect of over 35% in size; note: potency is the fitted concentration of half-maximal effect
# How it was run: (§1)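 Inhibition of viability over 48 h was scored by ATP content (CellTiter-Glo) in 500-cell wells. Zero and full viability were defined by media-only and DMSO-only wells.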
# [2] = Quantitative High-Throughput drug screen in 47 multiple myeloma cell lines against the NCATS MIPE library collection: OPM2_DSMZ cell viability assay (AID 1919872); note: nearly all actives have a fitted effect of over 30% in size; note: potency is the fitted concentration of half-maximal effect
# How it was run: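 Relative luminescence from CellTiter-Glo served as the viability signal, referenced to DMSO-treated (100%) and cell-free medium (0%) controls. Treatment lasted 48 hours at 37C with 500 cells per well.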
# [3] = Quantitative High-Throughput drug screen in 47 multiple myeloma cell lines against the NCATS MIPE library collection: KMS11_JCRBsus cell viability assay (AID 1919873); note: nearly all actives have a fitted effect of over 50% in size; note: potency is the fitted concentration of half-maximal effect
# How it was run: as §1
# [4] = Quantitative High-Throughput drug screen in 47 multiple myeloma cell lines against the NCATS MIPE library collection: KMS28BM_JCRB cell viability assay (AID 1919874); note: nearly all actives have a fitted effect of over 35% in size; note: potency is the fitted concentration of half-maximal effect
# How it was run: as §1
# [5] = qHTS drug screen for cell cycle checkpoint inhibitors in PARPi-resistant BRCA-mutant ovarian cancer cell lines. (AID 1963452; calls by dose curve); details: PEO1/OlaR viability, CellTiter-Glo luminescence, 96 h, stronger effect = lower value
# How it was run: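 PEO1, PEO4 and PEO1/OlaR ovarian cancer cells, 600 per well, exposed 96 h at 37C to a dilution series. Viability read by CellTiter-Glo luminescence, normalized to DMSO and empty wells; activity summarized as Z-AUC.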
# [6] = qHTS profiling for inhibitors of Plasmodium falciparum proliferation (AID 504749);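 note: 0% = DMSO vehicle and full inhibition = artemisinin control; nearly all actives have a fitted effect of over 60% in size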; details: P. falciparum in erythrocytes, SYBR Green DNA, 72 h
# How it was run: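 Infected RBCs, 0.3% parasitemia/2.5% Hct final; cpd 72 h, 37 C, 5% CO2; lysis buffer with saponin/triton/SYBR Green I, o/n RT dark; FI 485/535; norm. to artemisinin (0.29 uM) and DMSO.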
# [7] = Quantitative High-Throughput drug screen in 47 multiple myeloma cell lines against the NCATS MIPE library collection: PCM6_Riken cell viability assay (AID 1919870); note: nearly all actives have a fitted effect of over 30% in size; note: potency is the fitted concentration of half-maximal effect
# How it was run: as §1
# [8] = Quantitative High-Throughput drug screen in 47 multiple myeloma cell lines against the NCATS MIPE library collection: RPMI8226_ATCC cell viability assay (AID 1919871); note: nearly all actives have a fitted effect of over 30% in size
# How it was run: as §1
# [9] = qHTS for identification of novel therapeutic agents for treatment of microphthalmiaassociated transcription factor (MiT) renal cell carcinoma (RCC) (AID 1963991; calls by dose curve; note: potency is the fitted concentration of half-maximal effect;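 for z-score: curves scaled with 100% = DMSO viability and 0% = empty wells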); details: CellTiter-Glo, 48 h; for z-score: stronger effect = lower value
# How it was run: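 UOK109/UOK124/UOK145 (TFE3 fusions, three partners); 500 cells/well; MIPE v4.0, 1912 cpds, 11 conc.; 48 h, 37 C; CellTiter-Glo, 15 min RT; lum. Norm.: DMSO 100%, empty 0%.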
# [10] = measured here: PEO1 parental Z-AUC
# [11] = at 28.7 µM (top of the series), parasite line A
# [12] = at 28.7 µM (top of the series), parasite line B
# [13] = TFE3-RCC UOK109 viability, measured here: UOK109 Z-AUC
# [14] = TFE3-RCC viability, measured here: UOK124 Z-AUC
# [15] = TFE3-RCC viability, measured here: UOK145 Z-AUC
# [16] = at 12.8 µM (top of the series), parasite line A
# [17] = at 12.8 µM (top of the series), parasite line B
smiles,measurement,setting,value
CNC[C@H](O)c1cccc(O)c1,Potency,[1],inactive
same,Potency,[2],inactive
same,Potency,[3],inactive
same,Potency,[4],inactive
same,Z-AUC,[5],0.649 (inactive)
same,Z-AUC,[5]; [10],0.723
same,Z-AUC,[5]; measured here: PEO4 Z-AUC,0.496
same,"activity, negative = inhibition",[6]; [11],6.65% (inactive)
same,"activity, negative = inhibition",[6]; [12],-11% (inactive)
Nc1ccc(S(=O)(=O)Nc2ccnn2-c2ccccc2)cc1,Potency,[7],inactive
same,Potency,[8],inactive
same,Potency,[2],inactive
same,Potency,[4],inactive
same,z-score,[9]; [13],2.1
same,z-score,[9]; [14],0.571
same,z-score,[9]; [15],1.56
same,"activity, negative = inhibition",[6]; [16],-1.36% (inactive)
same,"activity, negative = inhibition",[6]; [17],3.8% (inactive)
CCN(c1ccccc1)c1cc(NC)[n+](C)c(C)n1,Potency,[7],inactive
same,Potency,[8],inactive
same,Potency,[2],inactive
same,Potency,[3],inactive
same,Z-AUC,[5],1.35 (inactive)
same,Z-AUC,[5]; [10],1.27
same,Z-AUC,[5]; measured here: PEO4 Z-AUC,1.04
NC[C@H](O)c1ccc(O)c(O)c1,Potency,[1],11.8 µM (active)
same,Potency,[2],inactive
same,Z-AUC,[5],-0.408 (inactive)
same,Z-AUC,[5]; [10],-0.854
same,Z-AUC,[5]; measured here: PEO4 Z-AUC,-0.505
same,z-score,[9]; [13],0.441
same,z-score,[9]; [14],0.472
same,z-score,[9]; [15],0.785
same,"activity, negative = inhibition",[6]; [11],5.08% (inactive)
same,"activity, negative = inhibition",[6]; [12],9.63% (inactive)
Nc1ncnc2nc(-c3ccc(N4CCOCC4)nc3)cc(-c3cccc(Br)c3)c12,Potency,[1],18.7 µM (active)
same,Z-AUC,[5],0.819 (inactive)
same,Z-AUC,[5]; [10],1.06
same,Z-AUC,[5]; measured here: PEO4 Z-AUC,0.514
O=c1n(CCCN2CCN(c3cccc(Cl)c3)CC2)nc2ccccn12,Potency,[7],inactive
same,Potency,[8],inactive
same,Potency,[2],inactive
same,Potency,[3],inactive
same,"activity, negative = inhibition",[6]; [16],-5.98% (inactive)
CCC(=O)N[C@H]1CC[C@H](C(=O)N(C)c2ccc(-c3nc4ccccc4o3)cc2)C1,Potency,[1],13.2 µM (active)
same,Potency,[2],inactive
same,Potency,[4],14.8 µM (active)
same,Z-AUC,[5],-0.0495 (inactive)
same,Z-AUC,[5]; [10],-0.000542
same,Z-AUC,[5]; measured here: PEO4 Z-AUC,0.214
NNCCc1ccccc1,Potency,[7],inactive
same,Potency,[8],inactive
same,Potency,[3],inactive
same,Z-AUC,[5],0.52 (inactive)
same,Z-AUC,[5]; [10],0.364
same,Z-AUC,[5]; measured here: PEO4 Z-AUC,0.249
same,"activity, negative = inhibition",[6]; [17],-6.84% (inactive)
Cc1n[nH]c(C)c1Cc1sc2c(c1C(=O)N1C[C@H](O)CO1)c(=O)n(C)c(=O)n2CC(C)C,Potency,[7],inactive
same,Potency,[2],inactive
same,Potency,[3],0.0526 µM (active)
same,Potency,[4],inactive
Cc1cccc(-c2[nH]c(C(C)(C)C)nc2-c2ccc3nccnc3c2)n1,Potency,[7],7.43 µM (active)
same,Potency,[2],inactive
same,Z-AUC,[5],0.914 (inactive)
same,Z-AUC,[5]; [10],0.697
same,Z-AUC,[5]; measured here: PEO4 Z-AUC,0.424
Oc1cccc(-c2nc(N3CCOCC3)c3oc4ncccc4c3n2)c1,Potency,[7],0.54 µM (active)
same,Potency,[2],0.136 µM (active)
same,Z-AUC,[5],-0.82 (inactive)
same,Z-AUC,[5]; [10],-0.749
same,Z-AUC,[5]; measured here: PEO4 Z-AUC,-0.797
same,Potency,"[9]; TFE3-RCC UOK109 viability, active = Z-AUC below -0.8 in all three lines",4.81 µM (active)
same,z-score,[9]; [13],-1.31
same,z-score,[9]; [14],-1.8
same,z-score,[9]; [15],-2.03
Nc1nccc(-c2ccc3noc(-c4ccc(Cl)cc4)c3c2)n1,Potency,[8],inactive
same,Potency,[2],inactive
same,Potency,[3],inactive
same,Potency,[4],inactive
same,Z-AUC,[5],0.305 (inactive)
same,Z-AUC,[5]; [10],0.344
same,Z-AUC,[5]; measured here: PEO4 Z-AUC,0.149
CC(C)(C)NCC(O)c1ccc(O)c(CO)c1 (configuration not stated),Potency,[7],inactive
same,Potency,[8],inactive
same,Potency,[2],inactive
same,Z-AUC,[5],0.197 (inactive)
same,Z-AUC,[5]; [10],0.915
same,Z-AUC,[5]; measured here: PEO4 Z-AUC,0.881
same,z-score,[9]; [13],0.712
same,z-score,[9]; [14],0.591
same,z-score,[9]; [15],2.94
CS(=O)(=O)c1ccc(C(=O)Nc2ccc(Cl)c(-c3ccccn3)c2)c(Cl)c1,Potency,[8],inactive
same,Potency,[2],inactive
same,Potency,[3],inactive
same,Potency,[4],inactive
same,Z-AUC,[5],0.211 (inactive)
same,Z-AUC,[5]; [10],-0.252
same,Z-AUC,[5]; measured here: PEO4 Z-AUC,-0.353
O=c1ncn2nc(Sc3ccc(F)cc3F)ccc2c1-c1c(Cl)cccc1Cl,Potency,[7],13.2 µM (active)
same,Potency,[8],inactive
same,Potency,[4],inactive
same,Z-AUC,[5],-0.105 (inactive)
same,Z-AUC,[5]; [10],0.606
same,Z-AUC,[5]; measured here: PEO4 Z-AUC,0.747
same,z-score,[9]; [13],0.124
same,z-score,[9]; [14],1.12
same,z-score,[9]; [15],1.1
N[C@@H]1CONC1=O,Potency,[8],inactive
same,Potency,[2],inactive
same,Potency,[3],inactive
same,Potency,[4],inactive
same,Z-AUC,[5],-0.0127 (inactive)
same,Z-AUC,[5]; [10],1.55
same,Z-AUC,[5]; measured here: PEO4 Z-AUC,1.43
same,"activity, negative = inhibition",[6]; [11],-21% (inactive)
same,"activity, negative = inhibition",[6]; [12],-17% (inactive)
COc1ccc2nc(S(=O)Cc3ncc(C)c(OC)c3C)[nH]c2c1 (configuration not stated),Potency,[7],20.9 µM (active)
same,Potency,[8],inactive
same,Potency,[3],inactive
same,Z-AUC,[5],1.57 (inactive)
same,Z-AUC,[5]; [10],0.925
same,Z-AUC,[5]; measured here: PEO4 Z-AUC,1.02
same,"activity, negative = inhibition",[6]; [11],-18.6% (inactive)
same,"activity, negative = inhibition",[6]; [12],-6.81% (inactive)
CC(C)NCC(O)COc1ccc(COCCOC(C)C)cc1 (configuration not stated),Potency,[7],inactive
same,Potency,[8],inactive
same,Potency,[2],inactive
same,"activity, negative = inhibition",[6]; [11],1.04% (inactive)
same,"activity, negative = inhibition",[6]; [12],5.04% (inactive)
N=c1nc(N2CCCCC2)cc(N)n1O,Potency,[7],23.5 µM (active)
same,Potency,[8],inactive
same,Potency,[3],inactive
same,Potency,[4],inactive
same,"activity, negative = inhibition",[6]; [11],6.18% (inactive)
same,"activity, negative = inhibition",[6]; [12],18.3% (inactive)
N#CC[C@H](C1CCCC1)n1cc(-c2ncnc3[nH]ccc23)cn1,Potency,[8],inactive
same,Potency,[2],inactive
same,Potency,[3],20.9 µM (active)
same,Potency,[4],20.9 µM (active)
same,Z-AUC,[5],0.476 (inactive)
same,Z-AUC,[5]; [10],0.0833
same,Z-AUC,[5]; measured here: PEO4 Z-AUC,0.752
